Data taken from PubChem BioAssay (NCATS).
Records with an inconclusive call do not appear. The source made the active and inactive calls. Calls follow the shape of the dose curve; as a rule, active = well fitted curve in the direction sought with a large enough effect; inconclusive = small, poorly fitted or top-dose-only effect, or another doubt; inactive = no such curve, though single readings can be large; an effect the other way counts as inactive or inconclusive.

What was measured:
[1] = target: Lysine-specific demethylase 5B (Homo sapiens) (UniProt Q9UGL1); test: Optimization screen for KDM5B Histone Demethylases FDH coupled qHTS against the LOPAC library (AID 1347166); also: 0% is about no effect
In short: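 KDM5BDeltaAP (200nM final) preincubated 10 min with compound, then 12.5uM H3K4Me3, 25uM a-ketoglutarate, ascorbate, Fe(II), NAD+ and FDH added; 50mM HEPES pH 7.5, 0.01% Tween-20. NADH fluorescence (340/450 nm) change over 30 min, room temperature.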

[2] = qHTS to identify inhibitors of the type 1 interferon - major histocompatibility complex class I in skeletal muscle: primary screen against the NCATS LOPAC collection (AID 1347405);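 also: lytic HiBiT luminescence reporting HLA-B protein level; % is scaled to controls: 0 for no effect and ±100 for the full control effect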
In short: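 CRISPR-engineered immortalized human myoblasts (C25cl48) with HiBiT fused to endogenous HLA-B*08:01, stimulated with 4 ng/ml IFN-beta. LOPAC compounds tested as a 7-point 1:4.3 titration (top 46 uM final), 24 h at 37 C; lytic HiBiT luminescence read.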

[3] = qHTS to identify inhibitors of the type 1 interferon - major histocompatibility complex class I in skeletal muscle: primary screen against the NCATS Pharmaceutical Collection (AID 1347407);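 also: luminescence of HiBiT knocked into endogenous HLA-B as interferon-induced MHC class I level; % is scaled to controls: 0 for no effect and ±100 for the full control effect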
In short: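 Immortalized human myoblasts (C25cl48) with HiBiT knocked into endogenous HLA-B*08:01 were stimulated with 4.0 ng/ml IFN-beta and treated with compounds ([…] top 46 uM) for 24 hrs at 37 C. HiBiT lytic luminescence read.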

[4] = qHTS for inhibitors of adenylyl cyclases using a fission yeast platform: a pilot screen against the NCATS LOPAC library (AID 1347410);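 also: plate controls were DMSO vehicle for no effect and DPI positive control for full effect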
In short: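 S. pombe CHP2027 (AC9-GNAS-PDE4D2) carrying PKA-repressed fbp1-GFP, incubated 18 h at 30C in EMM with LOPAC compounds at up to 57 uM. GFP gain-of-signal read by laser scanning cytometry; DMSO negative control.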

[5] = target: Protein phosphatase 1D (Homo sapiens) (UniProt O15297); test: RapidFire Mass Spectrometry qHTS Assay for Modulators of WT P53-Induced Phosphatase 1 (WIP1) (AID 1347424);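 also: amount of dephosphorylated VEPPL-S-QETFS peptide product formed by WIP1; series mostly up to about 63 µM; plate controls were DMSO wells for no effect and GSK830371 inhibitor control at 10 µM for full effect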
In short: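 10 nM WIP1 preincubated with compounds 1 hr at room temperature in pH 7.5 Tris buffer with 30 mM MgCl2, 1 mM TCEP; 2 uM VEPPL-pS-QETFS phosphopeptide for 5 min, formic acid quench; dephosphorylated product quantified by RapidFire MS against labelled standard.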

[6] = target: Protein phosphatase 1D (Homo sapiens) (UniProt O15297); test: Rhodamine-PBP qHTS Assay for Modulators of WT P53-Induced Phosphatase 1 (WIP1) (AID 1347425); also: % of control where 0% means no effect
In short: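 The read-out is the change in Rhodamine-PBP fluorescence (f1 - f0, ex 525/em 598 nm) as Pi is released, read each minute for 11 min. Final reaction: 5 nM WIP1, 10 uM phosphopeptide VEPPL-pS-QETFS, 10 uM Rh-PBP, 50 mM Tris-HCl pH 7.5, 30 mM MgCl2. Compound was preincubated with enzyme for 1 hour at room temperature.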

[7] = Validation qHTS assay for inhibitors of Activation Induced Cytidine Deaminase (AID): UDG Counterscreen signal (AID 1347427); also: 0% is about no effect
In short: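 Counterscreen read of UDG activity (2 U/mL, 4/3x) in the FRET deamination format with AID (1 uM, 4/3x), DJC20/DJC23 substrates (250 nM, 4x), 4 h at room temperature. NaOH stop, fluorescence at 560 ex/665 em.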

[8] = target: Single-stranded DNA cytosine deaminase (Homo sapiens) (UniProt Q9GZX7); test: Validation qHTS assay for inhibitors of Activation Induced Cytidine Deaminase (AID): AID signal (AID 1347429); also: % is scaled to controls: 0 for no effect and ±100 for the full control effect
In short: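 FRET deamination assay: 1 uM AID (4/3x stock) with UDG, compound up to 114 uM, then 250 nM DJC20/DJC23 substrate (4x stock) for 4 hr at room temperature. NaOH added, 30 min; fluorescence read 540/590 nm.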

[9] = Primary qHTS for inhibitors of La Crosse Virus (LACV) - induced cell death in SH-SY5Y cells (AID 1508616);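 also: top concentration of the series differs between compounds; 0% = infected DMSO wells and 100% = uninfected DMSO wells; higher means more rescue of cells from virus-induced death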
In short: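 SH-SY5Y cells (6000/well) plated 24 h, then given compounds by pin transfer and LACV at 0.01 MOI for 6 days at 37C. Viability measured by ATPLite luminescence, normalized to infected DMSO and uninfected DMSO.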

[10] = target: Calcium and integrin-binding protein 1 (Homo sapiens) (UniProt Q99828); test: Validation qHTS for Identification of Calcium Integrin Binding protein 1 (CIB1) Competitor (AID 1508618); also: % is scaled to controls: 0 for no effect and ±100 for the full control effect
In short: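 CIB1-GST (1 uM final) incubated 15 min at room temperature with compounds (up to 114 uM), then FITC-labelled alphaIIb peptide (100 nM) added. FP read (Ex 480/Em 540) after 15 min, pH 7.4 buffer containing 5 mM CaCl2.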

[11] = target: Calcium and integrin-binding protein 1 (Homo sapiens) (UniProt Q99828); test: Primary qHTS for Identification of Calcium Integrin Binding Protein 1 (CIB1) Competitor (AID 1508620)
In short: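 Fluorescence polarization competition: GST-tagged CIB1 (1 uM final) preincubated with compound 15 min at room temperature, then FITC-labelled alphaIIb peptide (100 nM final) added. After 15 min at room temperature, polarization read at Ex 480/Em 540.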

[12] = Confirmatory screen NINDS Rhodamine qHTS for Zika virus inhibitors (AID 1347161); also: nearly all actives have a fitted effect of over 60% in size; also: potency is read from the fitted curve at half-maximal effect;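 as to activity change, negative = inhibition: purified Zika NS2B-NS3 protease with linked NS2B cofactor domain and Rhodamine110 peptide substrate; series mostly up to about 110 µM; plate controls were no-inhibitor control for no effect and no-enzyme control for full effect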
In short: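 Purified NS2B-NS3 protease with the NS2B hydrophilic domain joined by a flexible linker (25 nM) in 10 mM Tris-HCl pH 8.0, 0.01% Tween 20, preincubated 15 min at RT with compound; Rhodamine110 peptide substrate 1.5 µM; fluorescence change over 15 min; 4-parameter Hill fit.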

[13] = Vero cells viability qHTS for Zika virus inhibitors (AID 1347167); also: % is scaled to controls: 0 for no effect and ±100 for the full control effect
In short: (§1)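 Cells seeded at 2.5 x 10^5 cells/mL in DMEM with 4% FBS and attached overnight at 37 degrees C, then exposed to compound for 24 to 48 hours. Viability read as ATP content by CellTiter Glo luminescence.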

[14] = HepG2 cells viability qHTS for Zika virus inhibitors (AID 1347168); also: % is scaled to controls: 0 for no effect and ±100 for the full control effect
In short: as §1

[15] = system: Zika virus NS2B-NS3 protease (linked construct); test: 384 well plate NINDS Rhodamine confirmatory qHTS for Zika virus inhibitors (AID 1347164); conditions: rhodamine-110 peptide substrate fluorescence;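 also: fluorescence from protease cleavage of Ac-LKRR-rhodamine 110 substrate; potency is read from the fitted curve at half-maximal effect; nearly all actives have a fitted effect of over 65% in size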
In short: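 Linked NS2B-NS3 protease (final 5, 30 or 60 nM) preincubated ~15 minutes with compounds, then 10 microM Ac-LKRR-Rhodamine 110 added. Fluorescence (485/538 nm) read after 25 minutes at room temperature, normalized to no-enzyme and no-inhibitor controls.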

[16] = qHTS to identify inhibitors of the type 1 interferon - major histocompatibility complex class I in skeletal muscle: primary screen against the NCATS Mechanism Interrogation Plate v5.0 (MIPE) Libary (AID 1347411);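 also: plate controls were vehicle for no effect and reference inhibitor for full effect; nearly all actives have a fitted effect of over 65% in size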
In short: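 Immortalized human myoblasts (C25cl48) with HiBit knocked into endogenous HLA-B*08:01 were stimulated with 4 ng/ml IFN-beta and given compounds in 11-point 1:3 titration from 46 uM. After 24 h at 37 C, lytic HiBiT luminescence was read.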

Sequence of Lysine-specific demethylase 5B (Homo sapiens) (Q9UGL1 whole entry, looked up): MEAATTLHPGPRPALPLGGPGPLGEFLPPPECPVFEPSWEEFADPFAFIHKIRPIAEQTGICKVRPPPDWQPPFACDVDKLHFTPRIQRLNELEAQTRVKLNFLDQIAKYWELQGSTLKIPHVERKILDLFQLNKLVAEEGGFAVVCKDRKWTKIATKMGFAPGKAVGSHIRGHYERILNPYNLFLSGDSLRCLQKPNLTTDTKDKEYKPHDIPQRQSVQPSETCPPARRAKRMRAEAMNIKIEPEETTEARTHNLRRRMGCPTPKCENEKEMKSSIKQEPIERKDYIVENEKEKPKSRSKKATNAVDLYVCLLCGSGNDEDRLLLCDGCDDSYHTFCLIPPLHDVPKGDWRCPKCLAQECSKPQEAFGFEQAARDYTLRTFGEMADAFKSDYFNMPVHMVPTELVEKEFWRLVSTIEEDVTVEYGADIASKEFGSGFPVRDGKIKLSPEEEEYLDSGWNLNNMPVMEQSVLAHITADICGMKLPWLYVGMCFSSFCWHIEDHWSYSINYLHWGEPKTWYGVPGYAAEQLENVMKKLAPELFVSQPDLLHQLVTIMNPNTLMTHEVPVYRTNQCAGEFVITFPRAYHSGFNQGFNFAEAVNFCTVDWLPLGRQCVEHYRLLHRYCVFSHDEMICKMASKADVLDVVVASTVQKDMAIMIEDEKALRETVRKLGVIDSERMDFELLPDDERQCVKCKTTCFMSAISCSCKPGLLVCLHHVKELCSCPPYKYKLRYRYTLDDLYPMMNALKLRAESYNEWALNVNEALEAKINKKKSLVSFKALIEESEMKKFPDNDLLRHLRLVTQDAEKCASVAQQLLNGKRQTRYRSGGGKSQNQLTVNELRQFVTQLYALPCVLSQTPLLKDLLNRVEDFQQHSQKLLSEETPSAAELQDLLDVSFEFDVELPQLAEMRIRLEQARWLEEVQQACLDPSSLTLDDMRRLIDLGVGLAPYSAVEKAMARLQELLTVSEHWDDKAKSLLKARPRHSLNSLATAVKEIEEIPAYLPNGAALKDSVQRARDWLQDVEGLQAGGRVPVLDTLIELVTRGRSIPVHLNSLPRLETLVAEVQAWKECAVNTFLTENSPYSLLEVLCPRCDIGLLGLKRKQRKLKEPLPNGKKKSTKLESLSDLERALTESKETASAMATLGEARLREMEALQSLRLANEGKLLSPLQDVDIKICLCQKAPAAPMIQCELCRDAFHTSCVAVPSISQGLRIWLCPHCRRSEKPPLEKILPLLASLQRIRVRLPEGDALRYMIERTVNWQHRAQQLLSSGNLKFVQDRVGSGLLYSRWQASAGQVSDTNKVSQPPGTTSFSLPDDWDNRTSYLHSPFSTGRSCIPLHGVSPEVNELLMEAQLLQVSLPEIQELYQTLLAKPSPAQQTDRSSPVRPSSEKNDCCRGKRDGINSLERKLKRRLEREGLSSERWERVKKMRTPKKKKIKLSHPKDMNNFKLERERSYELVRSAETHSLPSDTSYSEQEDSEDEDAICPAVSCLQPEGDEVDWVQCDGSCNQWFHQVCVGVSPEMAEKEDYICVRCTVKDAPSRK
Sequence of Calcium and integrin-binding protein 1 (Homo sapiens) (Q99828 whole entry, looked up): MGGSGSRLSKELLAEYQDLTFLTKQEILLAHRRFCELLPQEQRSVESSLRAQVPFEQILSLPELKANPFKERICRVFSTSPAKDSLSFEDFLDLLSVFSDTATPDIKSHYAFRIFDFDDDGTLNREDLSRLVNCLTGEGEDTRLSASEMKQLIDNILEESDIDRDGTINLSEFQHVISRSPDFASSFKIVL
Sequence of Single-stranded DNA cytosine deaminase (Homo sapiens) (Q9GZX7 whole entry, looked up): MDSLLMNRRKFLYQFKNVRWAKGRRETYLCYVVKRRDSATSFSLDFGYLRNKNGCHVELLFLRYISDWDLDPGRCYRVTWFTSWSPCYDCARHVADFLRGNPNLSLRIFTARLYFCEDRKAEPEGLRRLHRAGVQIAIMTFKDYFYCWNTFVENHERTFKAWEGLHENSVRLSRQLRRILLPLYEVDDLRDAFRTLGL
Sequence of Protein phosphatase 1D (Homo sapiens) (O15297 whole entry, looked up): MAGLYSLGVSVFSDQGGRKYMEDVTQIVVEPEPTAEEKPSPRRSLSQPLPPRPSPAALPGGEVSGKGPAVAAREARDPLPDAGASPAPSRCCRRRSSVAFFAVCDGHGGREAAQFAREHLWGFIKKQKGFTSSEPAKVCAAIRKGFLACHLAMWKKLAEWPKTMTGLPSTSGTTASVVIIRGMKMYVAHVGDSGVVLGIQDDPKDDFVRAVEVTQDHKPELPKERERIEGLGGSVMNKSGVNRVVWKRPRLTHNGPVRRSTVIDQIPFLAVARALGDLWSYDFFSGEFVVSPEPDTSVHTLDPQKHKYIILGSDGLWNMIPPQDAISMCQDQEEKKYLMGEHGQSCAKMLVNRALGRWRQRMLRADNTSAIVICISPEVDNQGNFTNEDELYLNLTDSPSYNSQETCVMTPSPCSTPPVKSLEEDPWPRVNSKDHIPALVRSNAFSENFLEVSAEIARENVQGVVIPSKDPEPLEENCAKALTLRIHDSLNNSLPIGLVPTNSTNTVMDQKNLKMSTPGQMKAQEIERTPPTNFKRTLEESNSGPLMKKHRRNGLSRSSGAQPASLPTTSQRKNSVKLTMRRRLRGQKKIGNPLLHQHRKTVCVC

c1cnc(N2CCN(Cc3ccc4c(c3)OCO4)CC2)nc1
inactive: Potency [1] | Potency [2] | Potency [3] | outcome [4] | Potency [5] | outcome [6] | outcome [7] | Potency [8] | Potency [9] | outcome [10] | Potency [11]

Cc1nc2sccn2c(=O)c1CCN1CCC(=C(c2ccc(F)cc2)c2ccc(F)cc2)CC1
inactive: Potency [12] | outcome [13] | outcome [14] | Potency [2] | Potency [3] | outcome [4] | Potency [5] | outcome [6] | outcome [7] | Potency [8] | Potency [9]

CCN(CC)CC(=O)Nc1c(C)cccc1C
inactive: Potency [1] | Potency [2] | Potency [3] | outcome [4] | Potency [5] | outcome [6] | outcome [7] | Potency [8] | Potency [9] | outcome [10] | Potency [11]

NC1=NCC2c3ccccc3Cc3ccccc3N12 (configuration not stated)
inactive: Potency [1] | Potency [2] | Potency [3] | outcome [4] | Potency [5] | outcome [6] | outcome [7] | Potency [8] | Potency [9] | outcome [10]

O=C1CC2(CCCC2)CC(=O)N1CCCCN1CCN(c2ncccn2)CC1
inactive: Potency [1] | Potency [2] | Potency [3] | outcome [4] | Potency [5] | outcome [6] | outcome [7] | Potency [8] | Potency [9] | outcome [10]

CC(C)NCC(O)c1cc(O)cc(O)c1 (configuration not stated)
inactive: Potency [1] | Potency [2] | Potency [3] | outcome [4] | Potency [5] | outcome [6] | outcome [7] | Potency [8] | Potency [9] | outcome [10]

CN(C)[C@@H]1C(=O)C(C(N)=O)=C(O)[C@@]2(O)C(=O)C3=C(O)c4c(O)ccc(Cl)c4[C@@H](O)[C@H]3C[C@@H]12
active: Potency [12] 12.4 µM | Potency [15] 25.1 µM
inactive: Potency [2] | Potency [3] | outcome [4] | Potency [5] | outcome [6] | outcome [7] | Potency [8] | Potency [9] | outcome [10]

C[N+](C)(C)CCOC(N)=O
inactive: Potency [1] | Potency [2] | Potency [3] | outcome [4] | Potency [5] | outcome [6] | outcome [7] | Potency [8] | Potency [9] | outcome [10] | Potency [11]

CCOC(=O)c1cnc2c(cnn2CC)c1NN=C(C)C
inactive: Potency [12] | Potency [1] | outcome [13] | outcome [14] | Potency [2] | Potency [3] | outcome [4] | Potency [5] | outcome [6] | outcome [7] | Potency [8] | Potency [9] | outcome [10] | Potency [11]

CC(=O)Oc1cc(C(C)C)c(OCCN(C)C)cc1C
inactive: Potency [1] | Potency [2] | Potency [3] | outcome [4] | Potency [5] | outcome [6] | outcome [7] | Potency [8] | Potency [9]

OCCN1CCN(CCCN2c3ccccc3C=Cc3ccccc32)CC1
inactive: Potency [1] | Potency [2] | Potency [3] | outcome [4] | Potency [5] | outcome [6] | outcome [7] | Potency [8] | Potency [9] | outcome [10]

CCN(Cc1ccncc1)C(=O)C(CO)c1ccccc1 (configuration not stated)
inactive: Potency [1] | Potency [2] | Potency [3] | outcome [4] | Potency [5] | outcome [6] | outcome [7] | Potency [8] | Potency [9] | outcome [10]

CN1CCN(CC(=O)N2c3ccccc3C(=O)Nc3cccnc32)CC1
inactive: Potency [1] | Potency [2] | activity change, negative = inhibition [3] -1.82% [at 3.83 µM] | outcome [4] | activity change, negative = inhibition [5] -2.97% [at 6.17 µM] | activity change, negative = inhibition [6] 8.19% [at 4.81 µM] | outcome [7] | Potency [8] | Potency [9] | outcome [10] | activity change, negative = inhibition [11] -0.936% [at 12.4 µM]

COc1ccc([C@@H]2Sc3ccccc3N(CCN(C)C)C(=O)[C@@H]2OC(C)=O)cc1
inactive: Potency [1] | Potency [2] | Potency [3] | outcome [4] | Potency [16] | Potency [5] | outcome [6] | outcome [7] | Potency [8] | Potency [9] | outcome [10] | Potency [11]

CN(C)CCN(Cc1cccs1)c1ccccn1
inactive: Potency [1] | Potency [2] | Potency [3] | outcome [4] | Potency [5] | outcome [6] | outcome [7] | Potency [8] | Potency [9] | outcome [10] | Potency [11]

Fc1ccc(C(c2ccc(F)cc2)N2CCN(C/C=C/c3ccccc3)CC2)cc1
inactive: Potency [1] | Potency [2] | Potency [3] | outcome [4] | Potency [5] | outcome [6] | outcome [7] | Potency [8] | Potency [9] | outcome [10] | Potency [11]

CCO/C([O-])=N/c1c[n+](N2CCOCC2)no1
inactive: Potency [1] | Potency [3] | outcome [4] | Potency [5] | outcome [6] | outcome [7] | Potency [8] | Potency [9] | outcome [10]

CN/C(=C\[N+](=O)[O-])NCCSCc1ccc(CN(C)C)o1
inactive: Potency [1] | Potency [3] | outcome [4] | Potency [5] | outcome [6] | outcome [7] | Potency [8] | Potency [9] | outcome [10] | Potency [11]

NCCCNCCSP(=O)(O)O
inactive: Potency [1] | activity change, negative = inhibition [3] 3.17% [at 9.18 µM] | outcome [4] | activity change, negative = inhibition [5] 0.628% [at 12.6 µM] | activity change, negative = inhibition [6] 1.47% [at 11.5 µM] | outcome [7] | Potency [8] | Potency [9] | outcome [10]

CC(=O)OCC1=C(C(=O)O)N2C(=O)[C@@H](NC(=O)Cc3cccs3)[C@H]2SC1
inactive: Potency [1] | Potency [3] | outcome [4] | Potency [5] | outcome [6] | outcome [7] | Potency [8] | Potency [9] | outcome [10] | Potency [11]

CN(C)CC[C@@H](c1ccc(Br)cc1)c1ccccn1
inactive: Potency [1] | Potency [3] | outcome [4] | Potency [5] | outcome [6] | outcome [7] | Potency [8] | Potency [9] | outcome [10] | Potency [11]

CN(C)CCCN1c2ccccc2Sc2ccccc21
inactive: Potency [1] | Potency [2] | Potency [3] | outcome [4] | Potency [5] | outcome [6] | outcome [7] | Potency [8] | Potency [9] | outcome [10] | Potency [11]
